Measured values taken from the supplement of paper PMC10498489.
Among all 2,300 compounds or so, about 330 (14%) showed activity.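 Rule for the calls: active = median modified Z-score above 1.96; inactive = 1.96 or below.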 A selection follows.

test system: HepG2 Srxn1-GFP reporter cells (+30 nM CDDO-Me); assay: Srxn1-GFP intensity median modified Z-score relative to plate median; higher = stronger NRF2 / oxidative stress reporter activation, active = hit call of the paper; details: 10 µM; exposure time: 24h
Outline: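 Values give the median, over replicates, of the modified Z-score of GFP intensity on each plate. HepG2 Srxn1-GFP BAC reporter cells were co-treated for 24 h with an NRF2 activator at 30 nM and compound at 10 μM (≤0.1% DMSO) in three replicate plates, then analysed per cell for cytoplasmic GFP on confocal images with at least 100 cells. Scaling used 1.4826 × median absolute deviation.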

SMILES | Srxn1-GFP intensity median modified Z-score
CON=C(C(=O)NC1C(=O)N2C(C(=O)O)=C(CSc3nnnn3C)CSC12)c1csc(=N)[nH]1 (stereo unspecified) [euspeclibcmpd505] | -0.115 (inactive)
O=C(N[C@@H](CO)[C@H](O)c1ccc([N+](=O)[O-])cc1)C(Cl)Cl [euspeclibcmpd53] | -0.347 (inactive)
CCCc1nc(C(C)(C)O)c(C(=O)OCc2oc(=O)oc2C)n1Cc1ccc(-c2ccccc2-c2nn[nH]n2)cc1 [euspeclibcmpd716] | -0.529 (inactive)
CC1(C)O[C@@H]2[C@@H](CO[C@@]3(COS(N)(=O)=O)OC(C)(C)O[C@@H]23)O1 [euspeclibcmpd870] | 0.206 (inactive)
N=C(N)SCCN [euspeclibcmpd1761] | 3.8 (active)
CCCNCCCCCC[N+](C)(C)C [euspeclibcmpd616] | 1.43 (inactive)
CC(=O)N[C@H]1[C@H]([C@H](O)[C@H](O)CO)O[C@](O)(C(=O)O)C[C@@H]1O [euspeclibcmpd2223] | -0.0326 (inactive)
CC(=O)OC1=C2C(C)C(O)CC(O)(C(OC(=O)c3ccccc3)C3C4(OC(C)=O)COC4CC(O)C3(C)C1=O)C2(C)C (stereo unspecified) [euspeclibcmpd1937] | 0.285 (inactive)
O=C(O)C1=C(CSc2nnnn2CS(=O)(=O)O)CSC2C(NC(=O)C(O)c3ccccc3)C(=O)N12 (stereo unspecified) [euspeclibcmpd2255] | 0.114 (inactive)
CCCCCCCCCCCCCCCC[N+](C)(C)CCN(Cc1ccc(OC)cc1)c1ncccn1 [euspeclibcmpd626] | 1.67 (inactive)
CCCCCc1c2c(cc(O)c1C(=O)O)OC(=O)c1c(cc(OC)cc1C(=O)CCCC)O2 [euspeclibcmpd1731] | 4.46 (active)
CC(C)(/N=N/C(C)(C)C(=N)N)C(=N)N [euspeclibcmpd1744] | -0.295 (inactive)
COc1ccc(-c2ccc3cc(C(=O)O)ccc3c2)cc1C12CC3CC(CC(C3)C1)C2 [euspeclibcmpd491] | 3.08 (active)
CN(C/C=C/C#CC(C)(C)C)Cc1cccc2ccccc12 [euspeclibcmpd767] | 3.24 (active)
C#CCCCCCCCCCCCc1ccco1 [euspeclibcmpd2261] | -0.224 (inactive)
CS(=O)(=O)c1ccc([C@H](O)[C@H](CF)NC(=O)C(Cl)Cl)cc1 [euspeclibcmpd827] | -0.193 (inactive)
O=C(O)C1[C@H]2C[C@H]3c4[nH]c5ccccc5c4CCN3C[C@@H]2CC[C@@H]1O (stereo partly drawn) [euspeclibcmpd1655] | -0.233 (inactive)
COc1ccc(C)cc1CN1CCN(C(c2ccc(F)cc2)c2ccc(F)cc2)CC1 | 1.38 (inactive)
O=c1c(O)cc2c(O)oc3c(=O)c(O)cc4c(O)oc1c2c43 [euspeclibcmpd1077] | 0.204 (inactive)
S=C=Nc1ccc(N=C=S)cc1 [euspeclibcmpd1177] | 20.6 (active)
CC(C)CCOc1ccc2[nH]c(-c3cc(NCCc4cn5c(n4)SCC5)ccn3)cc2c1 | 0.892 (inactive)
NS(=O)(=O)N1CCN(C(=O)OCC(F)(F)F)CC1 | 0.381 (inactive)
C=CCCCCCCCCCCCC(O)CC(O)CO (stereo unspecified) [euspeclibcmpd1371] | 1.62 (inactive)

SMILES | Srxn1-GFP intensity median modified Z-score
CON=C(C(=O)NC1C(=O)N2C(C(=O)OC(C)OC(C)=O)=C(COC(N)=O)CSC12)c1ccco1 (stereo unspecified) [euspeclibcmpd658] | 0.198 (inactive)
CCCCOc1ccc(C(=O)CCN2CCCCC2)cc1 [euspeclibcmpd107] | 3.53 (active)
CC1(C)SC2C(NC(=O)C(N)c3ccc(O)cc3)C(=O)N2[C@H]1C(=O)O (stereo partly specified) [euspeclibcmpd23] | -0.305 (inactive)
CC(C)[N+](C)(CCOC(=O)C1c2ccccc2Oc2ccccc21)C(C)C [euspeclibcmpd254] | 0.13 (inactive)
C=CC1=C(C)c2cc3[nH]c(cc4[nH]c(cc5nc(cc1n2)=C(C)C5=CCC(=O)O)c(CCC(=O)O)c4C)c(C)c3=CC [euspeclibcmpd1059] | 0.562 (inactive)
C[N+](C)(CCOc1ccccc1)Cc1ccccc1 [euspeclibcmpd868] | 2.62 (active)
C=CCCCCCCCCCCCC(O)CC(O)CO (stereo unspecified) [euspeclibcmpd2211] | 2.24 (active)
CCCC[C@@H](CC)COC(=O)c1ccccc1O [euspeclibcmpd865] | -0.26 (inactive)
CN=C(NC#N)NCCSCc1[nH]cnc1C [euspeclibcmpd338] | 3.04 (active)
CCOc1ccc(C(=O)c2ccc(OC)c(O)c2O)cc1 [euspeclibcmpd1975] | -0.333 (inactive)
CC(C(=O)O)c1ccc2c(c1)[nH]c1ccc(Cl)cc12 (stereo unspecified) [euspeclibcmpd425] | 0.027 (inactive)
Cc1nc2ccccc2n1Cc1ccc(Cl)cc1 [euspeclibcmpd2199] | 5.5 (active)
COC(=O)C1=C(C)N=C(C)C(C(=O)OCCN2CCN(C(c3ccccc3)c3ccccc3)CC2)C1c1cccc([N+](=O)[O-])c1 (stereo unspecified) [euspeclibcmpd869] | 5.13 (active)
CCc1ccc2c(O)c3c(O)c4c(c(O)c3cc2c1C(=O)OC)C(=O)C=CC4=O [euspeclibcmpd1950] | 1.63 (inactive)
COC(=O)C(c1ccccc1Cl)N1CCc2sccc2C1 (stereo unspecified) [euspeclibcmpd599] | -0.316 (inactive)
O=C(O)C1CSCN1 (stereo unspecified) [euspeclibcmpd1135] | -0.116 (inactive)
COC1=CC(=O)C=C(OC)C1=O [euspeclibcmpd2007] | 0.392 (inactive)
O=C(C=Cc1ccc(O)cc1)c1ccccc1O [euspeclibcmpd2063] | -0.0605 (inactive)
CC(NCCc1ccc(O)cc1)C(O)c1ccc(O)cc1 (stereo not drawn) [euspeclibcmpd402] | 0.107 (inactive)
CCOC(=O)NN=c1[nH]ncc2ccccc12 [euspeclibcmpd1066] | 0.23 (inactive)
O=c1cc(-c2ccccc2O)oc2cc(O)ccc12 [euspeclibcmpd1982] | -0.161 (inactive)
COc1ccc(-c2coc3cc(OCC4CC4)ccc3c2=O)cc1 | 1.64 (inactive)
O=C(O)CCCN1C(=O)c2cccc3cccc(c23)C1=O [euspeclibcmpd1803] | -0.0255 (inactive)
